Screens as filed in PubChem.
Pf growth 96h = Primary qHTS for delayed death inhibitors of the malarial parasite plastid, 96 hour incubation. 320,000 tested, 6.9% active. Potency, µM (highest dose often 28.7 µM), for inactives: at the top dose activity change, negative = inhibition, usual class: inhibitors. P. falciparum luciferase reporter growth, 96 h
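Readout is luminescence from an integrated firefly luciferase in P. falciparum. Red cells, 2% hematocrit and 0.05% parasitemia final, were cultured with compound through two parasite generations (96 hours) at 37 C, 5% CO2.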
HCV inh = qHTS Assay for Inhibitors of Hepatitis C Virus (HCV); Huh7.5.1 HCVcc-Cre infection, luciferase reporter, 44 h; Potency, µM (titrated, usually from 41.8 µM), for the others: at the top dose activity change, negative = inhibition, usual class: inhibitors; 340,000 tested, 3.4% active
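Infectious HCV cell culture screen: compound-treated cells (1,000/well, pre-plated 4 h) are infected with HCVcc-Cre at roughly 0.5 moi and grown 44 h. Infection is quantified by luciferase signal after 15 min substrate incubation at room temperature.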
Pf growth 48h = Primary qHTS for delayed death inhibitors of the malarial parasite plastid, 48 hour incubation | P. falciparum luciferase growth in erythrocytes, 48 h | 310,000 tested, 5.9% active | Potency, µM (top dose mostly 28.7 µM), for inactives: top-dose activity change, negative = inhibition, hits mostly inhibitors
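Luciferase-expressing parasites in RBCs, 2% Hct / 0.1% parasitemia final; RPMI 1640 + 0.5% Albumax; 37 C, 5% CO2, one generation; luminescence read-out, lower signal = inhibition.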
AMA1 RON2 block = qHTS for Inhibitors of AMA1-RON; Towards Development of Antimalarial Drug Lead: Primary Screen; Plasmodium falciparum AMA1 (3D7) - RON2 peptide interaction; 360,000 tested, 0.2% active; AlphaScreen AMA1-biotinylated RON2 peptide binding; Potency, µM (titrated, usually from 58.2 µM), for the others: top-dose activity change, negative = inhibition, hits mostly inhibitors;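 further: 0% = vehicle wells and -100% = peptide control; nearly all actives have a fitted effect of over 45% in size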
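AMA1 (3D7) with his tag at 25 nM final met compounds first, then biotinylated RON2 peptide at 25 nM; detection used donor plus acceptor beads, 10 µg/mL apiece, read by AlphaScreen after 30 min at room temperature.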
Active calls of the source: *; ! = not confirmed by another sample; [ ] = another dose, or the depositor's remark. A selection: hits, their analogues and other compounds. The true share with any hit is near 11%. The call rests on the fitted dose curve; in most records, active means well fitted curve in the direction sought with a large enough effect; inconclusive means small, poorly fitted or top-dose-only effect, or another doubt; inactive means no such curve, though single readings can be large; an effect the other way counts as inactive or inconclusive. Unless noted, on the % scale 0 is the no-effect control and ±100 the full control effect; potency means the concentration at half of the fitted maximal effect.

`O=C(Nc1ccc(C(=O)O)cc1)Nc1cccc2ccccc12` gave Pf growth 96h -8.5%, HCV inh 17.2%, Pf growth 48h 0.0% and AMA1 RON2 block -10.8%.
Screening CCn1c(=O)[nH]c2cc(C(=O)N3CCN(c4ccccc4)CC3)ccc2c1=O returned HCV inh 5.1%, Pf growth 48h 20.4% and AMA1 RON2 block 11.0%.
For CCOC(=O)C1CCN(C2CCN(C(=O)c3oc4c(F)cccc4c3C)CC2)CC1 the results were Pf growth 96h inconclusive, HCV inh -11.5%, Pf growth 48h 8.28µM* and AMA1 RON2 block -10.7%.
For CCN(CC)S(=O)(=O)c1ccc(Cl)c(NC(=O)COC(=O)c2cccn2C)c1 the results were Pf growth 96h inconclusive, HCV inh 5.62µM*, Pf growth 48h -26.7% and AMA1 RON2 block 6.1%.
For Oc1ccccc1CN1CCCC(N2CCc3ccccc3C2)C1 (stereo not given) the results were Pf growth 96h 5.22µM*, HCV inh -21.0%, Pf growth 48h 9.28µM* and AMA1 RON2 block 51.0%.
Cn1c(=O)[nH]c(=O)c2c1nc(N1CCOCC1)n2CCSc1nc2ccccc2[nH]1 was read as Pf growth 96h 16.1%, HCV inh 21.4%, Pf growth 48h 3.7% and AMA1 RON2 block 14.0%.
O=c1cc(N2CCc3ccccc3C2)[nH]c(=O)n1-c1ccc(Br)cc1 was read as Pf growth 96h 7.38µM*, HCV inh 25.5%, Pf growth 48h 20.7% and AMA1 RON2 block -1.6%.
COc1cc(OC)cc(-c2sc3ccc(OC)cc3c2C#CCO)c1 was read as HCV inh inconclusive and AMA1 RON2 block -0.3%.
CC1CCCCN1C(=O)CN1C(=O)NC2(CCCCC2C)C1=O (stereo not given) was read as Pf growth 96h -25.3%, HCV inh 8.2%, Pf growth 48h inconclusive and AMA1 RON2 block -3.1%[11.6 µM].
N#C/C(=C\c1ccccc1C(=O)O)c1nc2ccccc2[nH]1 was read as Pf growth 96h -1.2%, HCV inh -7.2%, Pf growth 48h inconclusive and AMA1 RON2 block 83.3%.
`c1ccc(CN2CCC(Nc3nc(-c4cccs4)nc4ccccc34)CC2)cc1` gave Pf growth 96h 5.22µM*, HCV inh inconclusive, Pf growth 48h 5.22µM* and AMA1 RON2 block -22.6%.
For O=C1C(NS(=O)(=O)c2ccccc2)=C(N2CCN(c3ccc(F)cc3)CC2)C(=O)c2ccccc21 the results were Pf growth 96h inconclusive, HCV inh -8.9%, Pf growth 48h 13.1µM* and AMA1 RON2 block 17.8µM*.
For COc1ccc(C(=O)NCC(c2ccc(F)cc2)N2CCOCC2)cc1S(=O)(=O)N1CCCC1 (stereo not given) the results were Pf growth 96h 10.4µM*, HCV inh 3.3%, Pf growth 48h inconclusive and AMA1 RON2 block 11.5%.
`C=CCNc1nc(-c2cccc(OC)c2O)nc2ccccc12` gave Pf growth 96h inconclusive, HCV inh 15.8µM*, Pf growth 48h inconclusive and AMA1 RON2 block -11.0%.
For O=C(Nc1ccc(S(=O)(=O)Nc2ncccn2)cc1)C1CC(=O)N(c2ccc(Cl)cc2)C1 (stereo not given) the results were Pf growth 96h -4.3%, HCV inh 17.5%, Pf growth 48h 23.1% and AMA1 RON2 block 5.6%.
`CS(=O)(=O)Nc1ccc2c(c1)[C@H]1C[C@H](CC(=O)NCc3cccc(F)c3)O[C@@H](CO)[C@H]1O2` gave AMA1 RON2 block 4.3%.
`CSCCC(NS(=O)(=O)c1cccc(C(F)(F)F)c1)C(=O)Nc1ccccc1N1CCCC1` (stereo not given) gave Pf growth 96h 14.7µM*, HCV inh -14.5%, Pf growth 48h inconclusive and AMA1 RON2 block 9.0%.
Screening O=c1c(-c2ccco2)nc2ccccc2n1C(c1ccccc1)c1nc2ccccc2[nH]1 (stereo not given) returned AMA1 RON2 block -2.7%.
Cc1cccc(OCC(=O)Nc2c3c(nn2C(C)(C)C)CS(=O)(=O)C3)c1 was read as Pf growth 96h 18.2%, HCV inh -1.4%, Pf growth 48h 40.2% and AMA1 RON2 block -8.2%.
Screening O=C(NCC(F)(F)F)Nc1cccnc1 returned Pf growth 96h 14.7µM*, HCV inh 2.0%, Pf growth 48h -19.1% and AMA1 RON2 block 28.6%.
Cc1cc(C)c(C)c(OCC(=O)O/N=C(\N)c2ccccn2)c1 was read as Pf growth 96h inconclusive, HCV inh 10µM* and AMA1 RON2 block 42.4%.
`Clc1ccc(-c2noc(CN3CCOCC3)n2)cc1` gave Pf growth 96h 49.6%, HCV inh 13.0%, Pf growth 48h 402.3% and AMA1 RON2 block -10.1%.
`Cc1cc(S(=O)(=O)Nc2ccc(C(=O)NCC(c3ccco3)N3CCCCC3)cc2)ccc1F` (stereo not given) gave Pf growth 96h inconclusive, HCV inh -4.8%, Pf growth 48h inconclusive and AMA1 RON2 block -16.3%.
For O=C(NCCN1CCCCC1)Nc1cccc(Cl)c1Cl the results were Pf growth 96h 13.1µM*, HCV inh -18.2%, Pf growth 48h 31.0% and AMA1 RON2 block -4.6%.
Screening CN(C)S(=O)(=O)c1ccc(C(=O)NCCSc2ccc(Br)cc2)cc1 returned Pf growth 96h -16.6%, HCV inh 22.4µM*, Pf growth 48h 1.4% and AMA1 RON2 block -11.0%.
Screening COc1ccc(-n2cc(CN3CCCC3)c(-c3cccc(F)c3)n2)cc1 returned Pf growth 96h 248.9%, HCV inh -15.7%, Pf growth 48h inconclusive and AMA1 RON2 block 10.3%.
Screening Cc1cc(=O)oc2c(C(=O)/C=C\c3cccs3)c(O)ccc12 returned Pf growth 96h 13.1µM*, HCV inh 5.4%, Pf growth 48h -9.2% and AMA1 RON2 block -12.0%.
For Cc1ccc(-c2cc(C(F)(F)F)n3nc(C(=O)NCCCn4ccnc4)cc3n2)cc1C the results were Pf growth 96h inconclusive, HCV inh 5.01µM*, Pf growth 48h inconclusive and AMA1 RON2 block 2.6%.
`Cc1cc2oc(=O)cc(CN3CCN(S(=O)(=O)/C=C/c4ccccc4)CC3)c2cc1C` gave Pf growth 96h inconclusive, HCV inh inconclusive, Pf growth 48h 10.4µM* and AMA1 RON2 block -0.8%.
CC[C@@]12C(=O)N(c3cccc(Br)c3)C(=O)N1[C@H](c1ccc(Br)cc1)[C@@H]1C(=O)N(C(C)(C)C)C(=O)[C@@H]12 was read as Pf growth 96h 4.65µM*, HCV inh -4.1%, Pf growth 48h 10.4µM* and AMA1 RON2 block -13.4%.
CN1CCN(CC#CCC(O)(c2ccccc2)c2ccccc2)CC1 was read as Pf growth 96h -0.4%, HCV inh -20.1%, Pf growth 48h -7.2% and AMA1 RON2 block inconclusive.
`CCOc1cc(CNCCN2CCOCC2)ccc1OCc1ccccc1Cl` gave Pf growth 96h inconclusive, HCV inh 2.82µM*, Pf growth 48h inconclusive and AMA1 RON2 block -12.5%.
Screening O=C(/C=C\c1ccccc1[N+](=O)[O-])Nc1ccccc1 returned Pf growth 96h 1.4%, HCV inh -24.7%, Pf growth 48h 100.6% and AMA1 RON2 block 6.2%.
Screening CCN(CC)S(=O)(=O)c1ccc(C(=O)Nc2cc3oc4ccccc4c3cc2OC)cc1 returned Pf growth 96h inconclusive, HCV inh 0.5%, Pf growth 48h -13.3% and AMA1 RON2 block -1.4%.
